Data as given in PubChem BioAssay.
Active and inactive are the calls of the source.

What was measured:
Albumin (Bos taurus) = Albumin (Bos taurus) (UniProt P02769); experiment: compounds binding labelled BSA control protein – biochemical, small-molecule microarray, Alexa647 label, 635/667 nm fluorescence, artefact control for SMM control protein annotation, profiling panel (AID 1118); conditions: BSA-A647 binding, fluorescence 635 nm, higher = more signal;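 note: score merges 667 nm emission intensity and signal-to-noise per printed compound spot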
[1] = probe aXIP binding to arrayed compounds – biochemical, NeuroSMM set, 635/667 nm fluorescence, primary screen (AID 1119); conditions: small-molecule microarray, higher = more signal, called active from +8 up or from −8 down;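 note: probe is the protein aXip251-270 applied at 1 µg/mL to compound-printed slides; binding of probe to printed compounds measured as 667 nm fluorescence plus signal to noise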
[2] = probe aNOTCH3 binding on compound microarray – biochemical, small-molecule microarray, 635/667 nm fluorescence, primary screen (AID 1120); conditions: higher = more signal;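 note: probe is a biotin-tagged antibody raised against NOTCH3 rather than NOTCH3 protein; score merges spot fluorescence near 667 nm with spot signal to noise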
[3] = probe aNOTCH2 binding on compound microarray – biochemical, small-molecule microarray, 635/667 nm fluorescence, primary screen (AID 1121); conditions: higher = more signal;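 note: score merges feature fluorescence read at 667 nm with its signal to noise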
[4] = biological target: Carbonic anhydrase 2 (Homo sapiens) (UniProt P00918); experiment: compounds binding carbonic anhydrase 2 – biochemical, small-molecule microarray, Alexa647-labelled CAII, profiling panel (AID 1122); conditions: CAII-A647 binding fluorescence, higher = more signal
[5] = COS7 lysate on small-molecule microarray, probe aHis, 635 nm (AID 1123); conditions: COS7 cell lysate, fluorescence, higher = more signal;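 note: z-score combines 667nm fluorescence intensity with signal-to-noise per printed compound spot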
[6] = probe aLAP1 signal on lysate-treated microarray – cell lysate, small-molecule microarray, COS7 lysate, primary screen (AID 1124); conditions: probe aLAP1, fluorescence, higher = more signal;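 note: lysate comes from COS7 cells expressing LAP1 and is applied at 0.3 µg/mL; score merges spot fluorescence near 667 nm with signal-to-noise over triplicate slides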
Sam68 (KHDRBS1) = experiment: compounds binding KHDRBS1 protein – biochemical, small-molecule microarray, 635 nm fluorescence, primary screen (AID 1125); conditions: higher = more signal;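 note: score merges 667 nm channel intensity with signal to noise over triplicate slides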
[7] = system: Chordin-like protein 2 (CHRDL2); experiment: compounds binding chordin-like 2 – biochemical, small-molecule microarray, 635 nm fluorescence, primary screen (AID 1126); conditions: fluorescence 635 nm, higher = more signal;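 note: printed compound slides probed with Chrdl2 protein at 4 µg/mL for 1 h at 4 C; score merges 667 nm emission intensity with signal to noise over three replicate slides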
[8] = biological target: Concanavalin-A (Canavalia ensiformis) (UniProt P02866); experiment: compounds binding concanavalin A lectin – biochemical, small-molecule microarray, Alexa647 label, 635 nm, artefact control for SMM control protein annotation, primary screen (AID 1127); conditions: ConA-A647 binding fluorescence, higher = more signal;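 note: z combines 667 nm emission intensity with signal-to-noise across three replicate slides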
Chain of Concanavalin-A (Canavalia ensiformis) (P02866 whole entry, looked up): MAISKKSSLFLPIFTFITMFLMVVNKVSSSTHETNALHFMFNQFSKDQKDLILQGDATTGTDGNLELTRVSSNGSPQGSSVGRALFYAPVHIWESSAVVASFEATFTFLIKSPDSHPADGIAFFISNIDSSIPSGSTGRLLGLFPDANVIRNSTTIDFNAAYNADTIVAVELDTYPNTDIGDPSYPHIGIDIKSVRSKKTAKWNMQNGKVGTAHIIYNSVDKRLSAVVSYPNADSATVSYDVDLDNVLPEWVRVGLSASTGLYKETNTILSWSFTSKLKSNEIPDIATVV

Chain of Albumin (Bos taurus) (P02769 whole entry, looked up): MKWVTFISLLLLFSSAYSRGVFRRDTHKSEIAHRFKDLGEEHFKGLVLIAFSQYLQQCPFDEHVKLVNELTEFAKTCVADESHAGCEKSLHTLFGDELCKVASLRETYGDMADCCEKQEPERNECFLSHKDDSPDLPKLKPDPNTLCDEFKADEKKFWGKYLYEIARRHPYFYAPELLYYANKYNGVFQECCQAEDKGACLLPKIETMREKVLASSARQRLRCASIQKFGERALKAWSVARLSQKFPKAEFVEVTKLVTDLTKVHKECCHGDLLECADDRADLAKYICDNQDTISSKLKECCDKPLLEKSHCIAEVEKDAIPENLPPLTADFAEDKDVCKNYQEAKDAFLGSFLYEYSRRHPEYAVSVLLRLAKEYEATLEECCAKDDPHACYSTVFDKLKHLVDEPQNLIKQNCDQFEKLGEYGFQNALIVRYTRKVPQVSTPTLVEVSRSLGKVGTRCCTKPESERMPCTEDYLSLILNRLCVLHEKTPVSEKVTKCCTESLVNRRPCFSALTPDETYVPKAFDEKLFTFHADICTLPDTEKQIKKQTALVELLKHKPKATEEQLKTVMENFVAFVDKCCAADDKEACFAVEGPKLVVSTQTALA

Compound | composite z-score (Albumin (Bos taurus)) | composite Z-score [1] | composite z-score [2] | composite z-score [3] | composite z-score [4] | composite z-score [5] | composite z-score [6] | composite z-score (Sam68 (KHDRBS1)) | composite z-score [7] | composite z-score [8]
C=CC[C@@]1(C(=O)NCCCOC)N=C(c2ccc(OCCCO)cc2)O[C@@H]1c1ccccc1N=[N+]=[N-] | 0.896 | -0.349 (inactive) | 0.356 | -0.125 | 0.224 | 1.73 | 0.209 | 1.01 | -0.325 | 0.562
CCC#CCN(Cc1ccccc1Br)[C@H](/C=C/C1CC1)[C@@H](O)Cc1ccccc1 | 0.0902 | -0.457 (inactive) | -0.262 | -0.176 | -0.458 | -0.408 | -0.477 | -0.549 | -0.784 | -0.138
COC(=O)[C@@H]1N=C(c2ccc(OCCCO)cc2)O[C@@H]1c1ccccc1 | 0.258 | 0.536 (inactive) | -0.206 | -0.104 | 0.7 | 0.387 | -0.342 | -0.826 | -1.89 | -0.324
CC(=O)NCCCC[C@@H]1NC(=O)[C@@H]2C[C@H](C(=O)NCCCCCN)[C@H](c3ccc(O)cc3)N2C1=O | 0.0285 | -0.0662 (inactive) | 0.237 | 0.0654 | 0.527 | 1.26 | 1.06 | 1.11 | 0.964 | 0.956
COc1ccc([Si](C)(C)[C@@H]2[C@@H](CCO)O[C@]3(C(=O)N(Cc4ccccc4)c4ccc(NC(=O)[C@H](C)O)cc43)[C@H]2C)cc1 | 0.0962 | -0.0289 (inactive) | 0.147 | -0.106 | 0.377 | 1.2 | 0.515 | 1.29 | 0.448 | 1.14
CCCC1(C(=O)OC)C=C2C(=C(C)C(=O)C2C)CN1 (stereo not given) | -0.15 | 0.931 (inactive) | 0.0416 | -0.0936 | 0.664 | 1.24 | -0.293 | -0.406 | -0.027 | -2.2
COC(=O)C/C=C/C[C@]1(O)C(=O)N(C)c2ccccc21 | -0.475 | -0.571 (inactive) | 0.212 | -0.099 | 0.273 | 0.401 | 0.111 | 0.241 | 0.934 | -0.556
C=CCN1C(=O)[C@]2(CCC(=O)OC(C)(C)C)N=C(c3ccc(OCCCO)cc3)O[C@@H]2c2ccccc21 | -0.361 | -0.014 (inactive) | 0.185 | -0.118 | 0.256 | 1.38 | 0.023 | 0.587 | 0.281 | 1.14
CCCC=C(CCC)[C@@H](NC(=O)c1cccs1)c1ccc(C(=O)OC)cc1 | -0.0481 | 0.0599 (inactive) | 1.29 | 0.728 | 0.0222 | 0.0362 | -0.0022 | -0.411 | 0.513 | 0.588
CCOC(=O)C1=CC[C@@H](c2ccccc2F)N(S(=O)(=O)c2ccc(C)cc2)[C@H]1c1ccccc1 | 0.437 | -0.244 (inactive) | 0.103 | 0.0416 | 0.338 | 1.19 | 0.212 | 1.18 | 0.0943 | 0.83
CCOc1cc(C(O)C2C=CC3C(=O)NC(=O)C3N2Nc2ccc(Cl)cc2Cl)ccc1O (stereo not given) | -0.671 | 0.568 (inactive) | -0.152 | -0.0601 | 0.797 | 1.23 | -0.587 | -1.94 | -0.157 | -0.915
COC(=O)[C@@]1(Cc2ccc(F)cc2)[C@H]2c3cc(C(=O)N4CCCC4)n(Cc4ccc(C)c(F)c4F)c3C[C@H]2CN1C(=O)c1ccccc1 | 1.04 | -0.474 (inactive) | -0.0304 | 0.219 | 0.834 | 0.922 | 1.14 | -0.451 | -0.186 | -0.927
COCCCNC(=O)[C@@]1(CCC(=O)OC(C)(C)C)N=C(c2ccc(OCCCO)cc2)O[C@H]1c1ccccc1N=[N+]=[N-] | 0.945 | 0.289 (inactive) | 0.26 | 0.325 | 0.62 | 2.01 | 0.843 | 1.25 | 0.279 | 1.16
CC(C)C[C@@H]1NC(=O)[C@@H]2C[C@H](C(=O)NCCCCCCN)[C@H](c3cccc(OCCO)c3)N2C1=O | 0.586 | 0.799 (inactive) | 0.16 | -0.0859 | 0.659 | 2.22 | 0.636 | 1.31 | 0.668 | 1.03
COc1ccc([Si](C)(C)[C@H]2[C@H](CC(=O)N3CCC[C@H]3CO)O[C@@]3(C(=O)N(Cc4ccc(N5CCOC5=O)cc4)c4ccccc43)[C@@H]2C)cc1 | -0.195 | -0.0549 (inactive) | 0.336 | -0.075 | 0.364 | 1.89 | 0.145 | 1.34 | 0.731 | 0.618
COc1ccc([Si](C)(C)[C@@H]2[C@@H](CCO)O[C@]3(C(=O)N(Cc4ccccc4)c4ccc(N5C(=O)c6cccc7cccc5c67)cc43)[C@H]2C)cc1 | 0.511 | 0.708 (inactive) | -0.146 | -0.155 | -0.0746 | 1.25 | -0.3 | -0.239 | -0.215 | 1.01
